From PubChem BioAssay (NCATS)
Inconclusive results are not listed. Activity calls are given as the source filed them. The call rests on the fitted dose curve.

Columns and labels:
[1] = Primary qHTS for inhibitors of SARS-S pseudo-typed particle cell entry (AID 1479145); conditions: outcome: dose series up to 57.1 µM unless noted; further: nearly all actives have a fitted effect of over 45% in size; on activity change, negative = inhibition: on the % scale 0 is the no-effect control and ±100 the full control effect
[2] = Primary qHTS for Huh7 cytotoxicity: counterscreen for inhibitors of MERS-S pseudotyped particle cell entry (AID 1479147); conditions: outcome: dose series up to 57.1 µM unless noted; on activity change, negative = cytotoxicity: on the % scale 0 is the no-effect control and ±100 the full control effect
[3] = Primary qHTS for inhibitors of MERS-S pseudo-typed particle cell entry (AID 1479149); conditions: outcome: dose series up to 57.1 µM unless noted; further: nearly all actives have a fitted effect of over 60% in size
[4] = Primary qHTS for Vero E6 cytotoxicity: counterscreen for inhibitors of SARS-S pseudo-typed particle cell entry (AID 1479150); conditions: outcome: dose series up to 57.1 µM unless noted; on activity change, negative = cytotoxicity: on the % scale 0 is the no-effect control and ±100 the full control effect
[5] = Cytotoxicity counterscreen for inhibitors of SARS-CoV-2 cell entry (AID 1645845); conditions: outcome: dose series up to 57.1 µM unless noted; further: nearly all actives have a fitted effect of over 50% in size; on activity change, negative = cytotoxicity: on the % scale 0 is the no-effect control and ±100 the full control effect
In short: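 48 h compound treatment (after 1 h preincubation), HEK293-ACE2 cells, 37 C/5% CO2; ATP luminescence endpoint; normalized to cell wells and media blanks.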

[6] = Primary qHTS to identify inhibitors of SARS-CoV-2 cell entry (AID 1645846); conditions: SARS-CoV-2 pseudovirus cell entry assay, luminescence; activity change, negative = inhibition: at 57.1 µM (top of the series) unless noted; further: nearly all actives have a fitted effect of over 45% in size
In short: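 Luminescence readout (Bright-Glo luciferase) 48 h after pseudoparticle addition. HEK293-ACE2 cells, 1500/well; compound pre-incubation 1 h; Normalized to spike PP and bald PP.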

Cc1cc(=O)c(C(=O)N[C@@H](C(=O)N[C@@H]2C(=O)N3C(C(=O)O)=C(CSc4nnnn4C)CS[C@H]23)c2ccc(O)cc2)c[nH]1
-20.7%: activity change, negative = inhibition [6]
inactive: Potency [1] | Potency [2] | Potency [3] | Potency [4] | Potency [5]

CO/N=C(\C(=O)N[C@@H]1C(=O)N2C(C(=O)O)=C(Cn3ccc(=N)n3CCO)CS[C@H]12)c1csc(N)n1
-19.1%: activity change, negative = inhibition [6]
inactive: Potency [1] | Potency [2] | Potency [3] | Potency [4] | Potency [5]

O=C1O[C@H]2[C@H](OC(O)[C@@H]2O)[C@@H]1O (stereo partly drawn)
inactive: Potency [1] | Potency [2] | Potency [3] | Potency [4] | Potency [5] | Potency [6]

CCOC(=O)CCC(=O)O[C@H]1[C@H](O[C@@H]2[C@@H](C)[C@H](O[C@H]3C[C@@](C)(OC)[C@@H](O)[C@H](C)O3)[C@@H](C)C(=O)O[C@H](CC)[C@@](C)(O)[C@H](O)[C@@H](C)C(=O)[C@H](C)CC2(C)O)O[C@H](C)C[C@@H]1N(C)C (stereo partly drawn)
inactive: Potency [1] | Potency [2] | Potency [3] | Potency [4] | Potency [5]
-2.45%: activity change, negative = inhibition [6]

CC(=O)Nc1c(I)c(C(=O)O)c(I)c(N(C)C(C)=O)c1I
inactive: Potency [1] | Potency [2] | Potency [3] | Potency [4] | Potency [5]
-20.3%: activity change, negative = inhibition [6]

CCN1CCN(C(=O)N[C@@H](C(=O)N[C@]2(OC)C(=O)N3C(C(=O)O)=C(CSc4nnnn4C)CS[C@@H]32)[C@H](C)O)C(=O)C1=O
-16.3%: activity change, negative = inhibition [6]
inactive: Potency [1] | Potency [2] | Potency [3] | Potency [4] | Potency [5]

Cc1cc(N2CCN([C@@H]3CN[C@H](C(=O)N4CCSC4)C3)CC2)n(-c2ccccc2)n1
-20%: activity change, negative = inhibition [6]
inactive: Potency [1] | Potency [2] | Potency [3] | Potency [4] | Potency [5]

CN[C@@H]1[C@H](O[C@H]2[C@H](O[C@@H]3[C@@H](O)[C@H](O)[C@@H](N=C(N)N)[C@H](O)[C@H]3N=C(N)N)O[C@@H](C)[C@]2(O)C=O)O[C@@H](CO)[C@H](O)[C@H]1O
-18.7% [at 11.3 µM]: activity change, negative = inhibition [6]
inactive: activity change, negative = inhibition [1] -20.2% [at 11.4 µM] | activity change, negative = cytotoxicity [2] -3.3% [at 11.4 µM] | outcome [3] inactive [at 11.4 µM] | activity change, negative = cytotoxicity [4] -2.76% [at 11.4 µM] | Potency [5] | Potency [6]

O=C1C(c2[nH]c3ccc(S(=O)(=O)O)cc3c2O)=Nc2ccc(S(=O)(=O)O)cc21
inactive: Potency [1] | Potency [2] | Potency [3] | Potency [4] | Potency [5]
-23%: activity change, negative = inhibition [6]

CN(CC(=O)N1CCOCC1)Cc1c(Cl)cccc1NC(=O)c1ccccc1
inactive: Potency [1] | Potency [2] | Potency [3] | Potency [4] | Potency [5]
-38.4%: activity change, negative = inhibition [6]

CC(=O)NC(C=O)C(O)C(O)[C@H](O)CO (stereo partly drawn)
inactive: Potency [1] | Potency [2] | Potency [3] | Potency [4] | Potency [5]
-0.156%: activity change, negative = inhibition [6]

CC(=O)OCC1=C(C(=O)O)N2C(=O)[C@@H](NC(=O)CC#N)[C@H]2SC1
inactive: Potency [1] | Potency [2] | Potency [3] | Potency [4] | Potency [5] | Potency [6]

N#C[C@@H]1CCCN1C(=O)CNC12CC3CC(CC(O)(C3)C1)C2
inactive: Potency [1] | Potency [2] | Potency [3] | Potency [4] | Potency [5] | Potency [6]

CCN(CC)CCOC(=O)c1cccnc1
inactive: Potency [1] | Potency [2] | Potency [3] | Potency [4] | Potency [5]
-32.2%: activity change, negative = inhibition [6]

C[C@]12CCC(=O)C=C1CC[C@@H]1[C@@H]2[C@@H](O)C[C@@]2(C)[C@H]1CC[C@]2(O)C(=O)COP(=O)(O)O
inactive: Potency [1] | Potency [2] | Potency [3] | Potency [4] | Potency [5]
2.63% [at 27.1 µM]: activity change, negative = inhibition [6]

CN[C@H]1C(=O)N[C@@H]2Cc3ccc(cc3)Oc3cc4cc(c3O[C@@H]3O[C@H](C(=O)O)[C@@H](O)[C@H](O)[C@H]3NC(=O)CCCCCCCCC(C)C)Oc3ccc(cc3Cl)[C@@H](O)[C@@H]3NC(=O)[C@H](NC(=O)[C@@H]4NC(=O)[C@@H](NC2=O)c2cc(cc(O)c2Cl)Oc2cc1ccc2O)c1ccc(O)c(c1)-c1c(O[C@H]2O[C@H](CO)[C@@H](O)[C@H](O)[C@@H]2O)cc(O)cc1[C@@H](C(=O)NCCCN(C)C)NC3=O
0.0393% [at 27.1 µM]: activity change, negative = inhibition [6]
inactive: Potency [1] | Potency [2] | Potency [3] | Potency [4] | Potency [5]

O=C(O)C1CCc2cc(C3CCCCC3)c(Cl)cc21 (stereo not drawn)
inactive: Potency [1] | Potency [2] | Potency [3] | Potency [4] | Potency [5]
-32.2%: activity change, negative = inhibition [6]

CC(C)C[C@H](NC(=O)[C@@H](COC(C)(C)C)NC(=O)[C@H](Cc1ccc(O)cc1)NC(=O)[C@H](CO)NC(=O)[C@H](Cc1c[nH]c2ccccc12)NC(=O)[C@H](Cc1cnc[nH]1)NC(=O)[C@@H]1CCC(=O)N1)C(=O)N[C@@H](CCCN=C(N)N)C(=O)N1CCC[C@H]1C(=O)NNC(N)=O
-11.8% [at 27.1 µM]: activity change, negative = inhibition [6]
inactive: Potency [1] | Potency [2] | Potency [3] | Potency [4] | Potency [5]

COC(=O)N[C@H](C(=O)N1CCC[C@H]1C(=O)Nc1ccc([C@@H]2CC[C@@H](c3ccc(NC(=O)[C@@H]4CCCN4C(=O)[C@@H](NC(=O)OC)C(C)C)cc3)N2c2ccc(C(C)(C)C)cc2)cc1)C(C)C
inactive: Potency [1] | Potency [2] | Potency [3] | Potency [4] | Potency [5]
-22.9%: activity change, negative = inhibition [6]

CC(Oc1ccccc1)C(=O)N[C@@H]1C(=O)N2[C@@H]1SC(C)(C)[C@@H]2C(=O)O (stereo partly drawn)
inactive: Potency [1] | Potency [2] | Potency [3] | Potency [4] | Potency [5]
-18.1%: activity change, negative = inhibition [6]

[2H]C([2H])([2H])C(O)(CCO[C@@H](C)[C@H]1CC[C@H]2/C(=C/C=C3\C[C@@H](O)C[C@H](O)C3=C)CCC[C@]12C)C([2H])([2H])[2H]
-6.57%: activity change, negative = inhibition [6]
inactive: Potency [1] | Potency [2] | Potency [3] | Potency [4] | Potency [5]

CC[C@H]1OC(=O)[C@H](C)[C@@H](O[C@H]2C[C@@](C)(OC)[C@@H](O)[C@H](C)O2)[C@H](C)[C@@H](O[C@@H]2O[C@H](C)C[C@H](N(C)C)[C@H]2O)C(C)(O)C[C@@H](C)/C(=N\OCOCCOC)[C@H](C)[C@@H](O)[C@]1(C)O (stereo partly drawn)
inactive: Potency [1] | Potency [2] | Potency [3] | Potency [4] | Potency [5] | Potency [6]
